CHT inh = inhibitors of human choline transporter CHT | High affinity choline transporter 1 (Homo sapiens), Q9GZV3 | CHT-expressing cells, membrane potential dye, choline response; stronger effect = lower value | actives 0.86% (n = 310,000) | B-score at 10 µM;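 active means B-score over 3 SD under the library average, and starting fluorescence ratio not unusually high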;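 further: choline stimulus applied at its EC90 after an EC20 pre-addition; B-score computed on integrated fluorescence ratio after choline addition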
MEKK2wt PB1 HTS = modulators of MEK5 binding to wildtype MEKK2, primary screen, biochemical, multiplex bead flow cytometry, Alexa488-MEK5; Mitogen-activated protein kinase kinase kinase 2 (Homo sapiens), Q9Y2U5; Alexa488-MEK5 binding to MEKK2 WT; actives lie on both sides; binding response (% of control), % at 10 µM; actives 1.1% (n = 290,000); in the data active means binding response below about 67% or above about 130%
MEKK3 PB1 HTS = modulators of MEKK3-MEK5 PB1 binding, primary screen, biochemical, wildtype MEKK3, multiplex bead flow cytometry, Alexa488-MEK5; Mitogen-activated protein kinase kinase kinase 3 (Homo sapiens), Q99759; binding response (% of control), % at 10 µM; actives 1.4% (n = 290,000); bead-based flow cytometry, Alexa488-MEK5 binding to MEKK3; actives lie on both sides; 0 = blocked by unlabeled MEK5, 100 = vehicle;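 active means binding response more than 3 SD above or below the average of its plate-row segment, actives on both sides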;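 further: Alexa488 bead fluorescence after subtracting the streptavidin-only scavenger bead signal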
Target sequence (Q99759 whole entry, looked up): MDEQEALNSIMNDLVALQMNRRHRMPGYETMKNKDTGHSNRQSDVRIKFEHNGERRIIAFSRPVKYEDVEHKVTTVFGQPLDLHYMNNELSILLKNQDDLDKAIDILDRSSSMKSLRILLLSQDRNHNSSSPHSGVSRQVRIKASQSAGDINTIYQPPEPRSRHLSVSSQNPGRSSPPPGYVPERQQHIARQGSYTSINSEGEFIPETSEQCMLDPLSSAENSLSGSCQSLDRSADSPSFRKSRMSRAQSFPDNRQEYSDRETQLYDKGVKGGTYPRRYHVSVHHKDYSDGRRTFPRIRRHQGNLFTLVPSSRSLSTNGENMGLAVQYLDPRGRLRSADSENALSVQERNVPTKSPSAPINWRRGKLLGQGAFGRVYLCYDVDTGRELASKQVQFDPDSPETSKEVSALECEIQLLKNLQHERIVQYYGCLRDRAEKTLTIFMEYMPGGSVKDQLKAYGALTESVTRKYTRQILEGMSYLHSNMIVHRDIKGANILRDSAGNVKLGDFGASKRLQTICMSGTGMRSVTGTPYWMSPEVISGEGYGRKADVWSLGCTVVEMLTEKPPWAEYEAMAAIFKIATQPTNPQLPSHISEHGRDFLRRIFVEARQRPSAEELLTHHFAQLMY
MEKK2mut PB1 HTS = MEK5 binding signal on mutant MEKK2 PB1, primary screen, biochemical, multiplex bead flow cytometry, Alexa488-MEK5; Alexa488-MEK5 binding to MEKK2 mutant; percent response, % at 10 µM; actives 0.35% (n = 290,000); in the data active means percent response above about 24%, passing the limit was not always enough
CHT allo act = CHT positive allosteric modulators, primary screen, cell-based, membrane potential dye, choline EC20 | High affinity choline transporter 1 (Homo sapiens), Q9GZV3 | CHT-expressing cells; stronger effect = higher value; LV-AA mutant CHT in HEK293 cells | B-score at 10 µM | actives 0.49% (n = 310,000) | AID 488977, 2010;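 active means initial fluorescence not abnormally high and integrated response B-score, plate-corrected, over 3 SD above library mean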
Mot1-301 SUMO = yeast Mot1-301 growth rescue at high temperature, primary screen, SUMOylation pathway inhibitor project, S. cerevisiae, ATP luminescence, 38.5C; S. cerevisiae Mot1-301 growth rescue; percent above DMSO median, 100 means doubled; actives 1% (n = 320,000); growth rescue, % at 18.8 µM;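 active means every valid replicate shows activation above 250% relative to neutral control wells; inactive means the rest, any valid replicate at or below 250%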
CHT act confirm = CHT activators, confirmation, cell-based, membrane potential dye, duplicate; shares compounds with CHT allo act; CHT-expressing cells, membrane potential dye fluorescence (FDSS); % of choline EC20–EC90 response window; HEK293 expressing CHT LV-AA mutant; choline added at its EC20; activation, % at 10 µM; actives 91% (n = 2,500);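 active means primary screen active, with duplicate mean activation above negative control mean plus 3 SD, cut at about 11% in these data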
HEK293 MP dye = membrane potential response in parental HEK293 cells, counter-screen for CHT activator project, cell-based, membrane potential dye | shares compounds with CHT allo act | membrane potential dye fluorescence (FDSS); measured after EC20 choline addition | ratio readout change at 10 µM, hits read low | actives 62% (n = 2,500) | AID 623908, 2012;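 active means duplicate-averaged ratio beyond 3 SD from buffer wells, up or down, though filed actives are nearly all decreases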
Large screens that a line does not name were inactive (follow-up assays come after a bar, where shown). Hits are enriched below; roughly 4.1% of the tested compounds scored in any of these assays.

Cc1cc(N2CCOCC2)nc(N2CCOCC2)n1	none | CHT act confirm 76.4 | HEK293 MP dye -39.9
Cc1cc(N)c2ccccc2n1	CHT allo act 8 | CHT act confirm 65 | HEK293 MP dye -55
COC(=O)CCCC1=CC2=C(c3ccccc3)C(=O)C(C)(OC(=O)C3CCCC3)C(=O)C2=CN1Cc1ccco1 (configuration not stated)	CHT allo act 9.1 | CHT act confirm 47 | HEK293 MP dye inactive
Cc1cc(F)ccc1S(=O)(=O)Nc1ccccc1C(=O)NCc1ccccn1	none
CCn1cc(C(=O)NCCCN(C)C)c(=O)c2cc(F)c(N3CCN(C)CC3)cc21	none | CHT act confirm 30 | HEK293 MP dye inactive
CC[n+]1c(/C=C/N(C)c2ccccc2)oc2ccc(F)cc21	none | CHT act confirm 29.9 | HEK293 MP dye -39.2
CN(C)CCNC(=O)c1onc(CSc2ccc(F)cc2)c1C(=O)NCCN(C)C	CHT allo act 6.7 | CHT act confirm 17.5 | HEK293 MP dye -20.5
Cc1ccc2nc(N3CCN(C)CC3)c(C=O)c(=O)n2c1	none | CHT act confirm 74 | HEK293 MP dye -51
CC(C)(C)n1nnnc1C(c1ccccn1)N1CCN(C(c2ccccc2)c2ccccc2)CC1 (configuration not stated)	none
Cc1cc(C)n(-c2nc3ccccc3nc2N2CCCCCC2)n1	none (no result: Mot1-301 SUMO) | CHT act confirm 17 | HEK293 MP dye inactive
Cc1cccn2c(=O)c(C=O)c(N3CCN(C)CC3)nc12	CHT allo act 7.1 | CHT act confirm 71 | HEK293 MP dye -66
O=C(Nc1ccc(O)cc1)/C(=C\c1ccncc1)NC(=O)c1ccccc1	none
CCOC(=O)C1(CCOc2ccccc2)CCN(Cc2ccc3nonc3c2)CC1	CHT allo act 6.4 | CHT act confirm inactive | HEK293 MP dye inactive
Clc1ccc(-c2noc(CCCc3ccccc3)n2)cc1	none
COC(=O)CC1C(=O)NCCN1C(=O)c1ccc(Cl)cc1 (configuration not stated)	none
C#CCOCCOCCOCCNc1nc(N2CCN(C(=O)[C@H](CCCCN)n3cc([C@@H](N)CO)nn3)CC2)nc(N2CCN(C(=O)[C@H](Cc3ccc(O)cc3)n3cc([C@@H](N)CC(C)C)nn3)CC2)n1	none
COC(=O)Cn1c(N)[n+](Cc2ccccc2)c2ccccc21	none (no result: MEKK2wt PB1 HTS, MEKK3 PB1 HTS, MEKK2mut PB1 HTS)
CCCN(CC(=O)Nc1ccccc1Br)CC(=O)Nc1ccc(F)c(F)c1F	none | CHT act confirm 18 | HEK293 MP dye inactive
Cc1nnc(SCC(=O)N(C2CCCCC2)C2CCS(=O)(=O)C2)n1N (configuration not stated)	none (no result: MEKK2wt PB1 HTS, MEKK3 PB1 HTS, MEKK2mut PB1 HTS)
COc1ccccc1C(=O)NCC(=O)N1CC=C(c2ccccc2)CC1	none (no result: CHT inh, MEKK2wt PB1 HTS, MEKK3 PB1 HTS, MEKK2mut PB1 HTS, CHT allo act)
O=C1C(C2=NC(c3ccccn3)C3C(=O)N(c4ccccc4)C(=O)C23)=C(O)c2ccccc21 (configuration not stated)	none
Cc1cc2nc(C3CCN(C(=S)NCCCOC(C)C)CC3)[nH]c2cc1C	none
Cc1cccc2cc3c(N)c(C(=O)N4CCc5ccccc54)sc3nc12	MEKK2wt PB1 HTS 30 | CHT act confirm 26 | HEK293 MP dye inactive
N=c1c(C(=O)NC2CCCC2)cc2c(=O)n3ccccc3nc2n1C1CCCCC1	none | CHT act confirm 48 | HEK293 MP dye -35
COc1ccc(CCNC(=O)CN2CCCc3ccccc32)cc1OC	none
CCCCN(CC)CCNC(=S)Nc1ccc2nc(N3CCN(C)CC3)cc(C)c2c1	none | CHT act confirm 34.8 | HEK293 MP dye inactive
O=C(COc1ccccc1)NCC(c1ccco1)N1CCN(c2ccccc2)CC1 (configuration not stated)	CHT allo act 8.04 (no result: MEKK2wt PB1 HTS, MEKK3 PB1 HTS, MEKK2mut PB1 HTS) | CHT act confirm 45.2 | HEK293 MP dye inactive
Cc1ccccc1C(=O)NCC(c1ccco1)N1CCc2ccccc2C1 (configuration not stated)	none (no result: MEKK2wt PB1 HTS, MEKK3 PB1 HTS, MEKK2mut PB1 HTS) | CHT act confirm inactive | HEK293 MP dye inactive
Cc1cccn2c(=O)c(C=O)c(N3CCN(c4ccccc4)CC3)nc12	none
N/C(Cn1cncn1)=N\NC(=O)C(=O)Nc1ccc(Cl)cc1Cl	none
C/C(=N\NC(=O)c1ccccc1)C1C2C=CC(C2)C1(C)C (configuration not stated)	none
CCC(Sc1nc2cc(OC)c(OC)cc2c(=O)n1Cc1ccc(OC)cc1)C(=O)NCCOC (configuration not stated)	CHT allo act 6.57 | CHT act confirm inactive | HEK293 MP dye inactive
CCOCCCn1c(=NC(C)=O)c(C#N)cc2c(=O)n3cccc(C)c3nc21	none | CHT act confirm 43 | HEK293 MP dye -62
CCCN(CC(=O)Nc1cc(Cl)ccc1Cl)C(=O)/C=C/c1ccco1	CHT allo act 6.82 | CHT act confirm 31.0 | HEK293 MP dye inactive
O=C(Cc1cc(C(=O)O)c2ccccc2n1)Nc1ccccc1	none
CCOC(=O)Cc1csc(NC(=O)Cc2ccc(Br)cc2)n1	none
CCOC(=O)C[n+]1ccc2c([nH]c3ccccc32)c1C	none | CHT act confirm 49.5 | HEK293 MP dye -40.6
Cc1c(C(=O)N2CCN(S(C)(=O)=O)CC2)oc2ccccc12	none
O=C(c1cccc(Cl)c1)N1CCC(=O)N(C(COCc2ccccc2)Cc2ccccc2)CC1 (configuration not stated)	CHT allo act 6.3 | CHT act confirm 29 | HEK293 MP dye inactive
COc1ccccc1CNC(=O)CCN=C1NS(=O)(=O)c2ccccc21	none (no result: CHT inh, MEKK2wt PB1 HTS, MEKK3 PB1 HTS, MEKK2mut PB1 HTS, CHT allo act)
O=C(N/C(=C\c1cccs1)C(=O)N1CCOCC1)c1ccco1	none
Cc1oc(-c2ccccc2F)nc1CS(=O)CC(=O)NCc1ccc(F)cc1 (configuration not stated)	none
CCCc1nc(SC)[nH]c(=O)c1C	none
